From PubChem BioAssay AID1569 (National Center for Advancing Translational Sciences (NCATS), 2009)
Records with an inconclusive call do not appear. Values without a mark were called inactive. Calls of active or inactive are those of the source. The call rests on the fitted dose curve; in most records, active means well fitted inhibition curve with a large enough effect; inconclusive means small, poorly fitted or top-dose-only effect, or effect the other way, or another doubt; inactive means no such curve, though single readings can be large or run the other way.

Experiment: Confirmation Concentration-Response Assay for lipid storage modulators; further: nearly all actives have a fitted effect of over 80% in size;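 on activity change, negative = inhibition: -100% = full block of lipid deposition by 20 µM Triacsin C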
Settings: Drosophila S3 cells, lipid droplet BODIPY/CellTracker ratio, 18-24 h; series mostly up to 46.1 µM; activity change, negative = inhibition: at the top concentration
Method in brief: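 Cells at 5,000/well received compound as a titration plus oleic acid (added as 400 uM solution) and were incubated 18–24 h at 24 °C. BODIPY 493/503 lipid signal and CellTracker Red cell count were read by 488-nm laser-scanning cytometry. Activity was normalised to 20 uM Triacsin C.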
Potency means the concentration at half of the fitted maximal effect.

Structure (SMILES)	Potency	activity change, negative = inhibition [%]
CCOc1ccc(CCNC(=O)COC(=O)/C=C/c2ccc(OCC#N)c(OC)c2)cc1OCC	3150 nM (active)	
COc1ccc(NC(=O)NC2(C(=O)N3CCN4CCCC4C3)CCCCC2)cc1 (stereo unspecified)		10.5
COc1ccc(Cl)cc1NC(=O)CN(C)C(=O)CCCc1c[nH]c2ccccc12	22300 nM (active)	
CCOc1ccc(CCNC(=O)COC(=O)/C=C/c2ccccc2)cc1OCC	3530 nM (active)	
CCOc1ccc(CCNC(=O)CSCc2ccc(C)cc2)cc1OCC		-24
CCOC(=O)C1CCN(C(=O)C2(NC(=O)Nc3cccc(F)c3)CCCCC2)CC1	3970 nM (active)	
CC1CCCN(C2=C(NS(=O)(=O)c3ccc(Br)cc3)C(=O)c3ccccc3C2=O)C1 (stereo unspecified)	2500 nM (active)	
COc1ccc(CCNC(=O)CCCCCNc2nc(=S)[nH]c3ccccc23)cc1OC	2500 nM (active)	
COc1ccc(NC(=O)NC2(C(=O)N3CCN(C)CC3)CCCCC2)cc1		22.7
COc1ccc(CCNC(=O)CSc2ccc3ccccc3c2)cc1OC	1410 nM (active)	
CC(C)N1CCc2c(sc(NC(=O)c3ccc(S(=O)(=O)N4CCCCC4C)cc3)c2C(N)=O)C1 (stereo unspecified)		-14.3
COC(=O)c1ccc(C(=O)NC2CCCc3c2cnn3-c2ccccc2F)nc1 (stereo unspecified)	177 nM (active)	
CC(Oc1ccc2oc3ccccc3c2c1)C(=O)NC12CC3CC(CC(C3)C1)C2 (stereo unspecified)	705 nM (active)	
CCOc1ccc(CCNC(=O)COC(=O)c2cccc(S(=O)(=O)N3CCCCC3)c2)cc1OCC		-7.33
CSCC(=O)NC1CCCc2c1cnn2-c1cc(F)cc(F)c1 (stereo unspecified)	2500 nM (active)	
O=C(COC(=O)c1ccc(CO)cc1)NCc1cccs1		16.4
CCOc1ccc(CCNC(=O)COC(=O)/C=C/c2ccc(C)o2)cc1OCC	499 nM (active)	
COc1ccc(/C=C(/NC(=O)c2cccs2)C(=O)Nc2ccc(C)cc2)cc1OC	250 nM (active)	

Structure (SMILES)	Potency	activity change, negative = inhibition [%]
c1ccc2c(c1)OCC(CNc1ncnc3sccc13)O2 (stereo unspecified)	996 nM (active)	
CCC1CCCCN1C(=O)c1cc(COc2ccc3ncccc3c2)on1 (stereo unspecified)	4340 nM (active)	
CCC(C)N1C(=O)c2ccccc2C1C(=O)NC1CCCCCC1 (stereo unspecified)	1990 nM (active)	
CCOc1ccc(CCNC(=O)Cn2cccc2C(=O)c2ccccc2C)cc1OCC	4990 nM (active)	
CCOc1ccc(CCNC(=O)Cn2cccc2C(=O)c2ccccc2)cc1OCC	7910 nM (active)	
N#Cc1ccsc1NC(=O)CN1CCN(S(=O)(=O)c2cc(Cl)ccc2Cl)CC1	2500 nM (active)	
c1ccc(CNc2ncnc3ccccc23)cc1	12500 nM (active)	
COc1nc(Nc2nc3ccccc3c(=O)[nH]2)nc2ccc(C)cc12	2170 nM (active)	
CCOc1ccc(CCNC(=O)COC(=O)COc2cc(C)cc(C)c2)cc1OCC		12.7
CCCOc1ccc2oc(=O)c3c(c2c1)CCCN3C(=O)CN1CCN(C(=O)c2ccco2)CC1	1990 nM (active)	
COCCCN1C(=O)c2ccc(C(=O)OCC(=O)NCc3ccccc3OC)cc2C1=O		24.1
COc1ccc(-c2nc(C)ncc2N=Nc2ccccc2)cc1	25000 nM (active)	
O=C(CSc1nnc2c(n1)[nH]c1ccccc12)Nc1cccc(S(=O)(=O)N2CCOCC2)c1	15800 nM (active)	
CNC(=O)NC(=O)C(C)OC(=O)c1c2c(nc3ccccc13)/C(=C/c1cccs1)CC2 (stereo unspecified)	141 nM (active)	
COc1ccc(CCNC(=O)[C@H](C)N2C(=O)N3CCc4c([nH]c5ccccc45)[C@@]3(C)C2=O)cc1OC	560 nM (active)	
O=S(=O)(c1ccccc1C(F)(F)F)N1CCC(n2cnc3ccccc32)CC1	996 nM (active)	
COc1ccc(CCNC(=O)C(Sc2ccccn2)c2ccccc2)cc1OC (stereo unspecified)		26.7
CCOc1ccc(CCNC(=O)COC(=O)CSc2ccccc2C)cc1OCC		22.7
